Source: PubChem
Shown is part of a subset that was picked to be rich in hits.
HT1080 IDH1KD tx: toxicity to HT-1080 IDH1 knockdown cells (counter line); HT-1080 IDH1 knockdown viability, ATP luminescence, 48 h; 360,000 tested, 2% active; AID 686971; Potency, µM (doses to about 46.1 µM), without a hit: at the top dose activity, negative = toxicity, most hits filed as cytotoxic;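 also: potency is read from the fitted curve at half-maximal effect; 0% = DMSO wells and -100% = cell-free medium wells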
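Luminescent ATP read-out (CellTiter-Glo, 10 min at room temperature) after 48 h compound exposure at 37 °C gave viability of IDH1-knockdown HT-1080 cells. Activity was normalised to DMSO and cell-free wells, then fitted as concentration-response curves.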
IL-1B inflam inh: inhibitors of inflammasome signaling (IL-1 beta secretion). THP-1 LPS/ATP IL-1B secretion, AlphaLISA, 16 h; active compounds read low. activity change, % at 57.5 µM. 360,000 tested, 4.7% active. AID 743279; in the data active = activity change below about -50%; inconclusive = mostly about -30% to -49%
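Secreted IL-1B measured by AlphaLISA bead assay after 16 h compound exposure of THP-1 cells; compounds (final up to 57.5 uM) added 1 h before LPS (250 ng/mL) and ATP (1.25 mM) stimulation; lower signal means less secretion.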
12-LOX inh: blocks human arachidonate 12S-lipoxygenase | purified 12hLO, xylenol orange hydroperoxide absorbance | Potency, µM (series often up to 108 µM), for the others: at the top dose activity change, negative = inhibition, usual class: inhibitors | AID 1671190 | P18054 | 580,000 tested, 1.1% active; also: potency is read from the fitted curve at half-maximal effect
Target sequence (P18054 whole entry, looked up): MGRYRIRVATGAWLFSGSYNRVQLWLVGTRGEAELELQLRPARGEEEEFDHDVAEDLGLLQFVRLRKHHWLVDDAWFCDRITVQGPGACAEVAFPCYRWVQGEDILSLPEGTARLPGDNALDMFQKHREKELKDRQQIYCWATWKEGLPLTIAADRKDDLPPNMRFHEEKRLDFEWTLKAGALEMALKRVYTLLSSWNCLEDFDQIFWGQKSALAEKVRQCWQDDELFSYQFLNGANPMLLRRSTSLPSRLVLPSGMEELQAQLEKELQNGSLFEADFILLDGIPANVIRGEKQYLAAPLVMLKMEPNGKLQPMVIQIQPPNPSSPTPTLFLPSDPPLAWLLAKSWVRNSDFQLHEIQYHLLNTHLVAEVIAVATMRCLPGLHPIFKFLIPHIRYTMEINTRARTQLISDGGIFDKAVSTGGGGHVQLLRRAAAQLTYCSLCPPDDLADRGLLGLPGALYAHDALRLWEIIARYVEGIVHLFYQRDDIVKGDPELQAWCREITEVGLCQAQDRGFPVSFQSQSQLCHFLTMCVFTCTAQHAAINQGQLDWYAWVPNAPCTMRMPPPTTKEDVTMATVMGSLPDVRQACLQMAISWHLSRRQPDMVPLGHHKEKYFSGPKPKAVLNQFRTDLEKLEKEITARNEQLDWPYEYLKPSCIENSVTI
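Purified human 12hLO at 150 nM in 25 mM Hepes, 0.01% Triton X-100, pH 7.0, preincubated 15 min at room temperature with compound. Reaction started with 40 uM arachidonic acid, 30 min at room temperature. Hydroperoxide measured by Fe-xylenol orange, 573/405 nm absorbance ratio.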
TDP1 cell noCPT: qHTS for Inhibitors of human tyrosyl-DNA phosphodiesterase 1 (TDP1): qHTS in cells in absence of CPT. DT40 Tdp1-/- hTDP1 cells, no CPT, ATP luminescence, 48 h. AID 686978, 2013. Potency, µM (doses to about 46.2 µM), for inactives: at the top dose activity change, negative = growth inhibition, hits mostly inhibitors. 420,000 tested, 15% active; also: potency is read from the fitted curve at half-maximal effect; nearly all actives have a fitted effect of over 55% in size
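Chicken DT40 Tdp1-/- cells stably complemented with human TDP1 were seeded at 400 cells/well with DMSO in place of 20 nM camptothecin. After compound pinning, cells grew at least 48 hr at 37 °C; viability read by CellTiter-Glo luminescence.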
HT1080NT lethal: kills 2HG-producing HT-1080-NT fibrosarcoma cells; Potency, µM (top dose mostly 46.1 µM), without a hit: top-dose activity, negative = less viability, actives largely listed as cytotoxic; AID 686970; 360,000 tested, 1.6% active; HT-1080-NT fibrosarcoma viability, CellTiter-Glo ATP luminescence, 48 h;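 also: NT is the 2HG producing partner of a matched IDH1 knockdown line; potency is read from the fitted curve at half-maximal effect; 0% = DMSO-treated cells and -100% = media-only wells without cells; nearly all actives have a fitted effect of over 55% in size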
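Fibrosarcoma NT cells, 750 per well in 5% FBS RPMI, were exposed to compound for 48 hours. Viability: CellTiter-Glo luminescence.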
DT40 TDP1 CPT: DT40-hTDP1 cell growth loss with CPT. 420,000 tested, 12% active. Potency, µM (titrated, usually from 46.2 µM), inactives show at the highest dose activity change, negative = growth inhibition, most hits filed as inhibitors. chicken DT40 Tdp1-/-;hTDP1 cells + 20 nM CPT, ATP luminescence, 48 h; also: potency is read from the fitted curve at half-maximal effect; nearly all actives have a fitted effect of over 55% in size
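Cell growth measured by CellTiter-Glo luminescence after a minimum 48 h, 37 C compound exposure with 20 nM CPT in Tdp1-knockout DT40 cells stably expressing hTDP1, seeded 400/well; qHTS titration format.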
Numbers without * were called inactive; ? = inconclusive; . = not tested or not shown; [ ] = dose if it differs, or a comment. Unless noted, calls follow the shape of the dose curve; as a rule, active = well fitted curve in the direction sought with a large enough effect; inconclusive = small, poorly fitted or top-dose-only effect, or another doubt; inactive = no such curve, though single readings can be large; an effect the other way counts as inactive or inconclusive. Unless noted, % is scaled to controls: 0 for no effect and ±100 for the full control effect.

SMILES | HT1080 IDH1KD tx | IL-1B inflam inh | 12-LOX inh | TDP1 cell noCPT | HT1080NT lethal | DT40 TDP1 CPT
CCc1nc2ccc(C(=O)Nc3cccc(OCC(=O)N(C)C)c3)cn2c1N(CC)CCOC | ? | -20.1 | -43.2% | 16.4µM* | 27.5% | 16.4µM*
Cc1cccc(NC(=O)N2CCCCCC2CN2CCc3ccccc3C2)c1 (stereo not drawn) | . | . | 41.4% | . | . | .
Cc1nc2ccc(C(=O)Nc3cccc(OCC(=O)N(C)C)c3)cn2c1N(C)CC1CCCCC1 | ? | -50.9* | -3.8% | 13µM* | ? | 20.6µM*
CC(=O)N1CCC(N2CC3(C2)C(=O)N(Cc2ccc(C)o2)C(=O)[C@@H]2C[C@@H](O)CN23)CC1 | . | . | 65.5%[176 µM] | . | . | .
Cc1ccc(C(=O)/C=C/c2cc(C#N)n(C)c2C)cc1 | -7.4% | -19.4 | 4.4% | ? | -12.0% | 2.0%
CC1(C)CC(=O)c2c(nc(SCC(=O)Nc3nsc(-c4ccccc4)n3)c(C#N)c2-c2ccccc2)C1 | 12.4% | ? | 2.7% | 4.61µM* | 14.0% | 5.17µM*
C=CCN1C(c2cccc(C(F)(F)F)c2)=CS/C1=C(\C#N)c1nnc(N2CCOCC2)n1-c1ccccc1 | -12.0% | ? | -6.5% | ? | -2.5% | 23.1µM*
Cc1sc(NC(=O)c2ccco2)c(C(c2ccccc2)N2CCC(C)CC2)c1C (stereo not drawn) | ? | -21.7 | 7.2% | 6.51µM* | ? | 10.3µM*
O=C1c2ccccc2C(Nc2ccc(F)c(Cl)c2)N1c1ccccn1 (stereo not drawn) | -18.2% | -12.9 | 19.5% | ? | -0.2% | 16.4µM*
CC(C)(C)C(=O)c1c(N)[nH]c(C(=O)c2ccccc2)c1-c1ccc(C(F)(F)F)cc1 | -15.2% | 2.4 | 0.9% | 23.1µM* | 2.3% | ?
Cc1ccc(Cl)cc1-n1nc(-c2c(C)nc3scc(CC(=O)NCC(C)C)n3c2=O)cc1C | . | . | 1.4% | . | . | .
O=[N+]([O-])c1cccc(S(=O)(=O)Nc2cccc(-c3ccc(N4CCOCC4)nn3)c2)c1 | -1.7% | -3.2 | -25.4% | -21.6% | -3.1% | -12.7%
CCCC(=O)Nc1c(C(=O)OCC)[nH]c2ccccc12 | -3.9% | -53.8* | -6.1% | 1.84µM* | ? | -21.0%
COCCNC(=O)/C(C#N)=C/c1cccc(/C=C(\C#N)C(=O)NCCOC)c1 | ? | -98.8* | -16.1% | 11.6µM* | ? | 5.8µM*
CCCNC(=O)c1ccc2c(c1)N=C(CCC)c1ccccc1S2 | . | . | -19.7% | 0.731µM* | . | 1.16µM*
O=S(=O)(c1ccccc1)N1N=C(c2ccc(Cl)cc2)CC1c1ccco1 (stereo not drawn) | -27.3% | -9.6 | ? | ? | -1.8% | ?
Cc1nc(Nc2ccc(Cl)c(Cl)c2)sc1C(/C=C/c1ccc2c(c1)OCO2)=NNc1ccc([N+](=O)[O-])cc1[N+](=O)[O-] | 4.7% | 0.0 | -13.8% | -27.6% | 8.1% | -14.4%
CCC(CO)NCc1sccc1C (stereo not drawn) | 11.0% | -2.0 | 319.2% | 12.8% | 11.6% | 6.9%
O=C(Nc1ccc(S(=O)(=O)NC2=NCCCCC2)cc1)c1ccc2ccccc2n1 | -4.1% | -14.2 | -11.5% | ? | -1.1% | ?
Cc1cc(C)n(CC(O)COc2ccc(Cl)cc2)n1 (stereo not drawn) | 7.9% | -4.8 | -9.4% | -15.5% | 15.3% | 4.4%
O=C(NC(=S)Nc1ccccc1N1CCOCC1)c1cccc([N+](=O)[O-])c1 | -22.1% | 21.1 | 408.0% | -27.9% | -0.9% | -18.8%
Cc1cccc(C)c1Nc1c(-c2ccc(O)cc2)nc2sccn12 | . | . | 20µM* | 7.31µM* | . | 6.51µM*
Cc1ccccc1-n1nnc(C(=O)NC2CCCCC2)c1N | . | . | 37.6% | . | . | .
O=C(O)C[C@@H]1CCN(C(=O)c2ccc(F)cc2)C[C@@H]1CCN1CCOCC1 | . | . | 14.6%[176 µM] | . | . | .
COc1ccc(CCNc2cc(N3CCN(C(=O)c4ccccc4F)CC3)ccc2[N+](=O)[O-])cc1OC | ? | -2.4 | 258.1% | 5.17µM* | -1.9% | 4.61µM*
CC1(C)C2CCC1(C)C(OCC[N+](C)(C)Cc1ccccc1)C2 (stereo not drawn) | . | . | -24.4% | . | . | .
COc1ccc(-c2nn3c(=O)cc(CNC(=O)c4cc(OC)c(OC)c(OC)c4)nc3s2)cc1 | . | . | 0.9% | . | . | .
